# Source: the supplement of paper PMC8728848
# The entries come from a sample that favours the strongest signals as a whole.
# B1: PX9961M-bvu-482-23-482 (Bacteroides vulgatus) (protein)
# chain: WLDLAPSTQVDTETSINVLSDIEFTLNGIYSTMQSSDAYSGRLVYYGDVTGDDMQAVSSTKRTGNYYRFNFTKDNGPSSHWSYLYSIIQNCNLILMNVDKLSIDEDETEYKNDLKGQALAIRGMALFDLTRIFGYPYLKDNGASLGVPIVKELSTIDSKPARNTVAECYTEIISDLKNSTELLSGDFNKGKVNRWAAMTLLSRVYLYKGEYNEALTMAENAIKGAEKEGYALWTNEEYPTAWGNDASASNPGEILFEIVNLTTDSPGKESMGYLNSYNGYDDMCITCSFYQLLKKDPKDVRLKILSFDKKYYAYVNKYQPQQGENITDANIPLIRLSEAYLNAAEAAVQTGDNAKAVKYLNSIVQRANPENSVEGKTLTLENVLDERRKELVAEGHRMYDVIRNGMTVKRIDVKDSDINKTKHNTAYMEYDWNFHKILLPIPKKEMDANPNMKQNPGYVD
# Columns and labels:
# Experiment in all cases: glycan array binding signal (z-score within array); higher = stronger binding
# Details in all cases: glycan notation: IUPAC condensed, linker removed
# Gal6S(b1-4)Glc6S = target: Gal6S(b1-4)Glc6S
# How it was run: (§1)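 Glycan array binding is given as a within-array Z-score, which can be read as non-binding when negative. The arrays, 3228 of them, came from the Consortium for Functional Glycomics database and were retained only where the protein sequence was available. Z-scores were averaged across arrays of the same protein sequence at different concentrations or buffers and across linkers.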
# Gal6S(b1-4)GlcNAc6S = target: Gal6S(b1-4)GlcNAc6S
# How it was run: as §1
# GalNAc(b1-4)GlcNAc6S = target: GalNAc(b1-4)GlcNAc6S
# How it was run: as §1
# [1] = target: GlcNAc(a1-4)Gal(b1-4)GlcNAc
# How it was run: as §1
# [2] = target: GlcNAc(a1-6)Gal(b1-4)GlcNAc
# How it was run: as §1
# GlcNAc(b1-3)Fuc = target: GlcNAc(b1-3)Fuc
# How it was run: as §1
# GlcNAc(b1-3)Gal(b1-4)Glc = target: GlcNAc(b1-3)Gal(b1-4)Glc
# How it was run: as §1
# [3] = target: GlcNAc(b1-3)Gal(b1-4)GlcNAc(b1-2)[GlcNAc(b1-3)Gal(b1-4)GlcNAc(b1-6)]Man(a1-6)[GlcNAc(b1-3)Gal(b1-4)GlcNAc(b1-2)Man(a1-3)]Man(b1-4)GlcNAc(b1-4)GlcNAc
# How it was run: as §1
# [4] = target: GlcNAc(b1-3)Gal(b1-4)GlcNAc(b1-3)Gal(b1-4)GlcNAc(b1-2)Man(a1-3)[GlcNAc(b1-3)Gal(b1-4)GlcNAc(b1-3)Gal(b1-4)GlcNAc(b1-2)Man(a1-6)]Man(b1-4)GlcNAc(b1-4)[Fuc(a1-6)]GlcNAc
# How it was run: as §1
# [5] = target: GlcNAc(b1-3)Gal(b1-4)GlcNAc(b1-3)Gal(b1-4)GlcNAc(b1-3)Gal(b1-4)GlcNAc(b1-2)[GlcNAc(b1-3)Gal(b1-4)GlcNAc(b1-3)Gal(b1-4)GlcNAc(b1-3)Gal(b1-4)GlcNAc(b1-6)]Man(a1-6)[GlcNAc(b1-3)Gal(b1-4)GlcNAc(b1-3)Gal(b1-4)GlcNAc(b1-3)Gal(b1-4)GlcNAc(b1-2)Man(a1-3)]Man(b1-4)GlcNAc(b1-4)[Fuc(a1-6)]GlcNAc
# How it was run: as §1
# [6] = target: GlcNAc(b1-3)Gal(b1-4)GlcNAc(b1-3)Gal(b1-4)GlcNAc(b1-3)Gal(b1-4)GlcNAc(b1-3)Gal(b1-4)GlcNAc(b1-2)[GlcNAc(b1-3)Gal(b1-4)GlcNAc(b1-3)Gal(b1-4)GlcNAc(b1-3)Gal(b1-4)GlcNAc(b1-3)Gal(b1-4)GlcNAc(b1-6)]Man(a1-6)[GlcNAc(b1-3)Gal(b1-4)GlcNAc(b1-3)Gal(b1-4)GlcNAc(b1-3)Gal(b1-4)GlcNAc(b1-3)Gal(b1-4)GlcNAc(b1-2)Man(a1-3)]Man(b1-4)GlcNAc(b1-4)[Fuc(a1-6)]GlcNAc
# How it was run: as §1
# [7] = target: GlcNAc(b1-3)Gal(b1-4)GlcNAc(b1-6)[GlcNAc(b1-3)Gal(b1-3)]GalNAc
# How it was run: as §1
# [8] = target: Man(a1-2)Man(a1-2)Man(a1-6)[Man(a1-3)]Man
# How it was run: as §1
# [9] = target: Man(a1-3)[Man(a1-6)]Man(a1-6)[Man(a1-3)]Man
# How it was run: as §1
# Neu5Ac(a2-3)Gal = target: Neu5Ac(a2-3)Gal
# How it was run: as §1
# [10] = target: Neu5Ac(a2-3)Gal(b1-3)GalNAc(b1-4)[Neu5Ac(a2-8)Neu5Ac(a2-3)]Gal(b1-4)Glc
# How it was run: as §1
# [11] = target: Neu5Ac(a2-3)Gal(b1-3)GlcNAc(b1-2)Man
# How it was run: as §1
# [12] = target: Neu5Ac(a2-3)Gal(b1-4)GlcNAc(b1-3)Gal(b1-4)GlcNAc(b1-3)GalNAc
# How it was run: as §1
# [13] = target: Neu5Ac(a2-3)Gal(b1-4)GlcNAc(b1-3)GalNAc
# How it was run: as §1
# [14] = target: Neu5Ac(a2-3)Gal(b1-4)[Fuc(a1-3)]GlcNAc
# How it was run: as §1
# [15] = target: Neu5Ac(a2-6)Gal(b1-4)GlcNAc
# How it was run: as §1
# [16] = target: Neu5Ac(a2-6)Gal(b1-4)GlcNAc(b1-2)Man(a1-3)Man(b1-4)GlcNAc(b1-4)GlcNAc
# How it was run: as §1
# [17] = target: Neu5Ac(a2-6)Gal(b1-4)GlcNAc(b1-2)Man(a1-6)[Man(a1-3)]Man(b1-4)GlcNAc(b1-4)GlcNAc
# How it was run: as §1
# [18] = target: Neu5Ac(a2-6)Gal(b1-4)GlcNAc(b1-3)GalNAc
# How it was run: as §1
# [19] = target: Neu5Ac(a2-8)Neu5Ac(a2-3)[Gal(b1-3)GalNAc(b1-4)]Gal(b1-4)Glc
# How it was run: as §1
# [20] = target: Neu5Ac(a2-8)Neu5Gc(a2-3)Gal(b1-4)GlcNAc
# How it was run: as §1
# Neu5Ac(b2-6)GalNAc = target: Neu5Ac(b2-6)GalNAc
# How it was run: as §1
binder,measurement,setting,value
B1,glycan array binding signal (z-score),Gal6S(b1-4)Glc6S,-0.529
same,glycan array binding signal (z-score),Gal6S(b1-4)GlcNAc6S,-0.084
same,glycan array binding signal (z-score),GalNAc(b1-4)GlcNAc6S,-0.209
same,glycan array binding signal (z-score),[1],-0.43
same,glycan array binding signal (z-score),[2],-0.826
same,glycan array binding signal (z-score),GlcNAc(b1-3)Fuc,0.451
same,glycan array binding signal (z-score),GlcNAc(b1-3)Gal(b1-4)Glc,-0.369
same,glycan array binding signal (z-score),[3],-0.33
same,glycan array binding signal (z-score),[4],0.761
same,glycan array binding signal (z-score),[5],1.99
same,glycan array binding signal (z-score),[6],1.58
same,glycan array binding signal (z-score),[7],0.464
same,glycan array binding signal (z-score),[8],0.455
same,glycan array binding signal (z-score),[9],2.74
same,glycan array binding signal (z-score),Neu5Ac(a2-3)Gal,-0.037
same,glycan array binding signal (z-score),[10],0.996
same,glycan array binding signal (z-score),[11],0.535
same,glycan array binding signal (z-score),[12],-0.629
same,glycan array binding signal (z-score),[13],0.638
same,glycan array binding signal (z-score),[14],-0.48
same,glycan array binding signal (z-score),[15],0.329
same,glycan array binding signal (z-score),[16],-0.834
same,glycan array binding signal (z-score),[17],0.152
same,glycan array binding signal (z-score),[18],-0.573
same,glycan array binding signal (z-score),[19],-0.531
same,glycan array binding signal (z-score),[20],18
same,glycan array binding signal (z-score),Neu5Ac(b2-6)GalNAc,-0.083
